# Bioassay records deposited in PubChem by several laboratories.
# Shown are actives, neighbours in structure and some others; about 4.2% of the full set was active somewhere.
# tim23-1 inh: growth inhibitors of tim23-1 mutant yeast; S. cerevisiae tim23-1 growth, BacTiter-Glo luminescence, 24 h; inhibition, % at 20 µM; 330,000 tested, 1.3% active;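 active means growth inhibition of the mutant yeast at or above 50%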;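 further: temperature-sensitive mutant grown at 25 °C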
# tim10-1 inh: inhibits growth of tim10-1 mutant yeast; 330,000 tested, 2.2% active; AID 463190; inhibition, % at 20 µM; S. cerevisiae tim10-1 ts strain growth, BacTiter-Glo, 24 h;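 active means inhibition of at least 40%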;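 further: mutant grown at 25 °C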
# NALP1 yeast inh: NALP1 inhibition; 280,000 tested, 0.61% active; S. cerevisiae NALP1/ASC/caspase-1 growth, X-gal OD620, 72 h; AID 2071; inhibition, % at 10 µM; in the data active means inhibition mostly above about 24%, no sharp cut-off; inactive means mostly below about 32%
# TIM10 inh: TIM10 yeast growth inhibition. inhibition, % at 10 µM. S. cerevisiae TIM10 strain growth, BacTiter-Glo luminescence, 24 h. 330,000 tested, 1.4% active;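 active means inhibition of 40% or more at the single tested concentration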;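 further: wild-type TIM10 isogenic control strain grown at permissive 25 °C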
# NLRP3 yeast inh: blocks the NALP3 inflammasome reconstituted in yeast; 330,000 tested, 0.39% active; inhibition, % at 10 µM; AID 2825; Yeast reconstituted NLRP3/ASC/caspase-1, beta-gal luminescence, 24 h;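 active means inhibition of 50% or more; inactive means inhibition below 50%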
# V-ATPase pHluor: alters yeast V-ATPase proton transport; AID 504577; 350,000 tested, 0.37% active; S. cerevisiae, pHLuorin cytosolic pH fluorescence; response, % at 10 µM; in the data active means response mostly above about 7.3%, no sharp cut-off; inactive means mostly below about 5.4%; further: actives read high
# tim10-1 conf: tim10-1 yeast growth inhibition, confirmed; shares compounds with tim10-1 inh; S. cerevisiae tim10-1 ts strain growth, BacTiter-Glo, 24 h; inhibition, % at 20 µM; 7,400 tested, 56% active;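 active means inhibition of yeast growth at or above a set limit in either of two repeat tests at 20 µM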;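 further: tim10-1 mutant grown at permissive 25 °C to find synthetic lethal compounds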
# TIM10 conf: TIM10 yeast growth inhibition, confirmed; shares compounds with TIM10 inh; S. cerevisiae tim10 strain growth, BacTiter-Glo luminescence, 24 h; inhibition, % at 10 µM; 4,600 tested, 63% active;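 active means inhibition of yeast growth at or above a set limit in either of two replicates at 10 µM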; further: this counterscreen used the strain with wild-type TIM10
# tim23-1 confirm: confirmation of tim23-1 mutant yeast growth inhibitors | shares compounds with tim23-1 inh | S. cerevisiae tim23-1 growth, BacTiter-Glo luminescence, 24 h | inhibition, % at 20 µM | 4,400 tested, 83% active;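 active means inhibition above about 39% in either of two replicate wells at 20 µM, limit read from the data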;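 further: temperature-sensitive tim23-1 mutant grown at 25 °C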
# A number is an active result; - = inactive; . = not tested or not shown.
SMILES,tim23-1 inh,tim10-1 inh,NALP1 yeast inh,TIM10 inh,NLRP3 yeast inh,V-ATPase pHluor,tim10-1 conf,tim23-1 confirm,others
O=C(Nc1ccc(OCC(=O)N2CCC(Cc3ccccc3)CC2)cc1)c1ccco1,71.7,59.2,-,68.0,-,-,60.0,78.5,TIM10 conf=42.8
O=C(Nc1ccc(F)cc1)C1C(c2ccccc2)C1(Cl)Cl (centres undefined),59,48,-,41,-,-,39,40,TIM10 conf=-
CN(C)CCCNS(=O)(=O)c1cc(Cl)ccc1Cl,-,-,-,-,-,-,.,.,
Cc1ccc(S(=O)(=O)c2ccc([N+](=O)[O-])cn2)cc1,75,73,35,73,-,-,68,75,TIM10 conf=70
Cc1c(-c2ccccc2)c(=O)oc2ccc(O)cc12,-,-,-,-,-,-,.,.,
CCOc1cc(-c2cc(-c3ccc(N)cc3)nc(N)c2C#N)ccc1O,50,41,-,-,-,-,-,53,
CCOc1ccc(NS(=O)(=O)c2ccc(C(=O)NCC(c3ccc(OC)cc3)N3CCOCC3)cc2)cc1 (centres undefined),-,-,.,-,-,-,.,.,
N/C(Cc1ccc([N+](=O)[O-])cc1)=N\OC(=O)COc1cccc2ccccc12,60,64,-,76,-,-,73,91,TIM10 conf=72
COc1cccc(/C=N/NC(=O)NC23CC4CC(CC(C4)C2)C3)c1O,52,52,.,42,-,-,-,47,TIM10 conf=39
CCOC(=O)CNc1nc(Cl)nc(Nc2ccc(C)cc2)n1,-,-,.,-,-,-,.,.,
CC(C)NC(=O)N(Cc1ccccc1)Cc1cccs1,-,-,-,-,-,-,.,.,
CC1=NN(c2cccc(C(=O)O)c2)C(=O)/C1=C\C=C/c1ccccc1,53,43,-,47,-,.,47,62,TIM10 conf=42
CCCCNC(=S)N(C)/N=C/c1sc(N2CCCCC2)nc1-c1cccs1,-,-,-,-,-,.,.,.,
COC(=O)NC(NS(=O)(=O)c1ccccc1)(C(=O)OC)C(F)(F)F (centres undefined),-,-,-,-,-,-,.,.,
CCOC(=O)/C(=N\Nc1ccc(Cl)cc1)c1csc(Nc2ccccc2)n1,-,-,-,-,-,-,.,.,
CCCCCCCN1C(Nc2ccccc2)=NC[C@@H]1C,-,-,.,-,-,-,.,.,
CN(CC(=O)Nc1ccccc1Cl)C(=O)c1ccc(COc2ccccc2)cc1,-,-,.,-,-,-,.,.,
COc1ccc(-n2c(C)cc(C(=O)CN3C(=O)c4ccccc4C3=O)c2C)cc1,-,-,-,-,-,-,.,.,
COc1cc(C(=O)OCC(=O)Nc2ccc(C)cc2)cc(OC)c1OC,-,-,-,-,-,-,.,.,
Cc1cc(=O)oc2cc(OC(C)C(=O)NC3(C#N)CCCCC3)ccc12 (centres undefined),-,-,.,-,-,-,.,.,
Cc1ccc(Nc2nc(-c3c(C)nc4ccccn34)cs2)cc1,54,51,-,58,-,-,32,43,TIM10 conf=58
COc1ccccc1C1CC(c2ccccc2)=NN1C(=O)c1ccccc1 (centres undefined),62,42,-,-,-,-,46,52,
CC1(C(=O)Nc2nnc(SCc3ccccc3)s2)Cc2ccccc2C(=O)O1 (centres undefined),51.8,47.1,-,-,-,-,50.0,42.2,
CSc1ncnc2c1ncn2CCCN1CCN(C(=O)C2CC2)CC1,.,.,.,.,.,-,.,.,
CCCOc1ccccc1/C=C(\C#N)C(=O)Nc1cccnc1,85,73,-,54,-,-,48,71,TIM10 conf=46
SMILES,tim23-1 inh,tim10-1 inh,NALP1 yeast inh,TIM10 inh,NLRP3 yeast inh,V-ATPase pHluor,tim10-1 conf,tim23-1 confirm,others
CCOC(=O)C1=C(C)N=c2s/c(=C/c3ccc(OCC(=O)O)c(OC)c3)c(=O)n2C1c1ccc(Cl)cc1 (centres undefined),50,56,.,-,-,-,46,53,
CC(C)Cc1nc(N2CCN(C(=O)C(C)C)CC2)c(C#N)c2c1CCC2,-,-,-,-,-,-,.,.,
CCc1[nH]nc2c1C(c1ccc(Br)s1)C(C#N)=C(N)O2 (centres undefined),82,85,-,75,-,-,83,80,TIM10 conf=-
Oc1c(Cl)cc(Cl)cc1C=Nc1cc(C(F)(F)F)ccc1N1CCc2ccccc2C1,57.6,59.5,-,-,-,-,35.7,59.1,
CCN1CCN(c2ccc(S(=O)(=O)N3CCCC3)cn2)CC1,-,-,-,-,-,-,.,.,
CCc1ncc(CN2CCCCC2C(=O)Nc2ccc(Oc3ccccc3)nc2)cn1 (centres undefined),-,-,-,-,-,-,.,.,
Oc1ccc2ccccc2c1C=NC1CCCCC1,55,41,-,-,-,-,-,53,
CCn1c(=O)ccc2cc([N+](=O)[O-])ccc21,-,-,-,-,-,-,.,.,
COc1ccc(S(=O)(=O)N(C)C2(C)CCS(=O)(=O)C2)cc1OC (centres undefined),-,-,.,-,-,-,.,.,
N/C(=N\OC(=O)CC1CCCCC1)c1ccc(Br)cc1,-,-,-,-,-,-,.,.,
O=S(=O)(Nc1ccccc1)N1CCCCC1,.,.,.,.,.,-,.,.,
Cc1cc(C)c(S(=O)(=O)c2ccccc2)c(OC(=O)c2cc(F)c(F)cc2Cl)n1,66,48,-,45,-,-,33,72,TIM10 conf=-
COc1ccc(-n2cnc3cc(NCc4cccs4)ccc32)cc1,58.4,40.2,-,-,-,-,-,40.5,
CN(CCOc1ccccc1)C(=O)C1CCC(=O)N(CCc2ccc(Cl)cc2)C1 (centres undefined),-,-,-,-,-,-,.,.,
CCc1ccc(-c2cc(C(=O)Nn3cnnc3)c3ccccc3n2)cc1,53,54,-,-,-,-,36,40,
O=C(Nc1nnc(S(=O)(=O)N2CCCCCC2)s1)c1ccccc1F,56,47,-,-,-,-,32,55,
CCOC(=O)C1=C(C)NC(C)=C(C(=O)OC)C1c1cccc([N+](=O)[O-])c1 (centres undefined),-,-,-,-,-,-,.,.,
COc1cccc(-c2nc(NCc3ccccc3)c3ccccc3n2)c1O,-,-,-,-,-,-,.,.,
CCN1N=C(c2ccccc2)Cn2c1nc1ccccc12,52,43,-,-,-,-,44,46,
CC(C)(C)c1ccc(Cn2nc(CC(=O)O)c3ccccc3c2=O)cc1,-,-,-,-,-,-,.,.,
CCCCNC(=S)NC(=O)c1ccc([N+](=O)[O-])cc1,53,52,-,-,-,-,-,53,
O=C(/C=C/c1ccc(Cl)c(Cl)c1)n1cccn1,59,61,-,50,-,-,41,44,TIM10 conf=-
NNc1nc(-c2ccccc2)nc(-c2ccccc2)c1Br,56.7,46.3,.,41.5,-,-,33.3,45.6,TIM10 conf=-
C=C1CCc2c([nH]c3ccc(OCC(C)C)cc23)C1=O,59,47,-,-,-,-,-,57,
